Measurements from PubChem BioAssay AID2314 (National Center for Advancing Translational Sciences (NCATS), 2010).
In all, about 300,000 compounds went through this assay and about 37,000 (12%) were called active. The entries come from a sample that favours actives as a whole. Values without a mark were called inactive. No stated cut-off is given here; in the data, active means max response mostly above about 13% (no sharp cut-off); inactive means mostly below about 14%.

Assay: Cycloheximide Counterscreen for Small Molecule Inhibitors of Shiga Toxin; further: read at 38.3 µM for the half of the compounds with a filed dose; 0% is about no effect
Settings: cell reporter, cycloheximide protein synthesis inhibition counterscreen; active compounds read high

In order of rising max response:
1. CCOC(=O)c1c(C)[nH]c(C)c1S(=O)(=O)N(C)CC(=O)Nc1ccccc1C  -6.33%
2. Cc1c(C=O)c2ccccn2c1C(=O)c1ccncc1  -6.15%
3. C=CCn1c(SCc2cccc(F)c2)nc2cc(C(=O)N3CCC(C(N)=O)CC3)ccc2c1=O  -5.75%
4. CC(=O)NC1C(Oc2ccc(C)cc2)OC2COC(c3ccco3)OC2C1O (centres undefined)  -5.51%
5. Cc1ccccc1NC(=O)C(C)c1ccc(-c2ccccc2)c(F)c1 (centres undefined)  -5.36%
6. Cc1ccc(OCC(=O)N2CCN(C(=O)c3cccnc3)CC2)cc1  -5.2%
7. O=C(NCc1ccc2c(c1)OCO2)c1cc2c(s1)CS(=O)(=O)C2  -5.16%
8. Nc1nnc2c(C(F)(F)F)nc3ccccc3n12  -5.14%
9. O=C(Nc1ccncc1)c1ccc([N+](=O)[O-])cc1Cl  -4.24%
10. O=C(Nc1ccc(Br)c2cccnc12)c1ccc(Cn2cc([N+](=O)[O-])cn2)o1  -3.97%
11. O=C(NNS(=O)(=O)c1ccc(F)cc1)c1ccc([N+](=O)[O-])cc1Cl  -3.45%
12. CCN1CCN(C(=O)c2ccccc2N(C)S(=O)(=O)c2ccc(C)cc2)CC1  -3.44%
13. O=C(Cn1cnc2ccccc21)Nc1ccccc1-c1ccccc1  -3.38%
14. O=C(NCc1ccc2c(c1)OCO2)C12CC3CC(CC(C3)C1)C2  -3.3%
15. N#CC1(NC(=O)COC(=O)CCN=C2NS(=O)(=O)c3ccccc32)CCCCC1  -3.22%
16. Cc1sc(NC(=O)C2C3CCC(O3)C2C(=O)O)c(C(=O)OC(C)C)c1-c1ccc(Cl)cc1 (centres undefined)  -2.64%
17. O=C(Nc1cccnc1)c1cc([N+](=O)[O-])ccc1Cl  -2.56%
18. Cc1ccc(C)c(CSc2nc(-c3ccco3)nc3c2c(=O)n(C)c(=O)n3C)c1  -2.42%
19. CCCc1cc(=O)[nH]c(SCC(=O)N2C(C)CCCC2C)n1 (centres undefined)  -2.36%
20. COc1ccc([N+](=O)[O-])cc1N(CC(=O)Nc1ccccc1C(=O)N1CCOCC1)S(C)(=O)=O  -2.31%
21. Nc1nc(NCC2CCCO2)nc(Nc2ccccc2F)c1[N+](=O)[O-] (centres undefined)  -2.31%
22. O=S(=O)(c1cccc(Cn2nnc(-c3ccc(F)cc3)n2)c1)N1CCOCC1  -2.1%
23. COC(=O)[C@@H](NC(=O)NCc1cccc(OC)c1)C(C)C  -2.02%
24. O=C(O)CCC(=O)N(Cc1ccccc1)Cc1ccccc1  -1.7%
25. O=C(CCC(=O)n1ncc2ccccc21)NCc1ccccc1Cl  -1.42%
26. COc1ccc(OC)c(CCNC(=O)CCn2ccc3cc(S(=O)(=O)N4CCCC4)ccc32)c1  -1.39%
27. Cc1ccc(/C([O-])=C(/C(=S)NCc2ccco2)[n+]2ccccc2)cc1[N+](=O)[O-]  -1.29%
28. COc1cc(OC)c(C(=O)NCc2ccc3c(c2)OCO3)cc1OC  -1.06%
29. Cc1ccc(C)c(S(=O)(=O)N2CCN(CC(=O)Nc3ccc([N+](=O)[O-])cc3)CC2)c1  -0.724%
30. Cc1nnsc1C(=O)N/N=C/c1ccccc1Cl  -0.513%
31. O=C1c2ccccc2C(=O)N1c1cccc2ccccc12  -0.411%
32. O=c1[nH]c(SCc2cccc(F)c2)nc2ccccc12  0.0734%
33. Cc1[nH]c(C)c(S(=O)(=O)N2CCN(c3cccc(C(F)(F)F)c3)CC2)c1C(=O)N1CCCCC1  0.664%
34. COc1cccc(NC(=O)NCCN2CCCCC2)c1  0.722%
35. CN1CCN(CC(=O)Nc2cccc([N+](=O)[O-])c2)CC1  1.18%
36. CC(CC(=O)N1CCN(c2ccccc2)CC1)S(=O)(=O)c1ccc2c(c1)NC(=O)CS2 (centres undefined)  1.2%
37. Cc1cc[n+](-c2[nH]c(=O)sc2/C=N/NC(=O)c2ccccc2[O-])cc1C  1.3%
38. Cc1ccc(CN2CCN(c3ncccn3)CC2)c(C)c1  1.42%
39. CCc1nc2nc(C)c(NS(=O)(=O)c3ccc4c(c3)CCCC4)c(=O)n2[nH]1  1.61%
40. CN1C(=O)c2ccc(C(=O)Nc3ccc(Br)cn3)cc2C1=O  1.67%
41. Cc1ccc(C)c(CN2CCC(CNC(=O)Nc3ccc(C)c(F)c3)CC2)c1  1.71%
42. Cc1cc2c(s1)c1cnn(Cc3c(F)cccc3Cl)c(=O)c1n2C  4.69%
43. Cc1cc([N+](=O)[O-])ccc1NC(=O)c1ccc(NC(=O)C(C)C)cc1  5.74%
44. CCC(C)NCC(=O)Nc1ccc([N+](=O)[O-])cc1C(=O)Nc1ccccc1F (centres undefined)  9.91%
45. COc1ccccc1C1C(C#N)=C(N)Oc2c1c(-c1ccccc1)nn2-c1ccccc1 (centres undefined)  10.5%
46. O=C(Cc1ccccc1)N/N=C/c1ccc(Cl)cc1Cl  12%
47. CC(C)C[C@@H](COc1ccccc1)N1CCN(CC(C)C)CCC1=O  12.1%
48. Cc1ccc(CC(=O)Nc2cccc(C#N)c2)cc1  14.1%
49. COc1cccc(CC(=O)Nc2ccc(-c3csc(C)n3)cc2)c1  15.4%
50. CC(C)NC(=S)NN=C1CCCCCCCCCCC1  16.4%
51. O=C(NCc1ccc2c(c1)OCO2)c1cc(F)c(F)cc1Cl  16.6%
52. N#C/C(=C/c1ccc(Cl)cc1)NC(=O)c1ccccc1  17.9%

In the case of `CC(C)(C)c1cc[n+](-c2[nH]c(=O)sc2/C=N/N=C(\[O-])c2ccccc2)cc1`, the max response is reported as 25.7% (active).
In the case of `O=C(CSc1nnc(SCc2ccc(Cl)cc2)s1)N/N=C/c1ccccc1Cl`, the max response is reported as 12.5% (active).
In the case of `COc1cccc(NC(=O)Cc2ccc(C)cc2)c1`, the max response is reported as 27.5% (active).
In the case of `COc1cccc(NC(=O)NCc2ccc(F)cc2)c1`, the max response is reported as 10.4% (active).
For `Cc1ccc(NC(=O)CN2CCC(C(N)=O)CC2)cc1[N+](=O)[O-]`, the max response was 15.7% (active).
With `CCN(CC)C(=O)N1CCN(C(=O)c2ccc(C)cn2)CC1` the max response was 27.2% (active).
For `O=[N+]([O-])c1cccc(/C([O-])=C(/C(=S)Nc2ccccc2F)[n+]2ccccc2)c1`, the max response was 44.3% (active).
In the case of `O=C(NCc1ccc2c(c1)OCO2)c1sccc1Br`, the max response is reported as 16.3% (active).
For `O=C(NCc1ccc2c(c1)OCO2)c1ccc(Cl)s1`, the max response was 17.6% (active).
In the case of `O=C(Nc1ccc(Br)cn1)c1ccc([N+](=O)[O-])cc1Cl`, the max response is reported as 51.7% (active).
In the case of `CC(C)C(=O)Nc1cccc(NC(=O)c2ccc([N+](=O)[O-])cc2Cl)c1`, the max response is reported as 27.7% (active).
In the case of `O=C(Nc1ccc(Br)cn1)c1ccc([N+](=O)[O-])o1`, the max response is reported as 48.9% (active).
